Assay results from PubChem BioAssay.
Results filed as inconclusive are left out. Active and inactive are the calls of the source.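 How the source made its calls, unless noted: active means cell viability at or below a set limit in both duplicate runs, the limit being the all-compound median minus 4 SD (cut at about 23% in these data, passing the limit was not always enough); inconclusive means no clear call, values can overlap the other calls; inactive means the rest.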

Experiment: doxorubicin toxicity protection in MRP-1 cells – H69AR cells, CellTiter-Glo, duplicate, MRP-1 activator project, pilot screen (AID 807;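 active means viability increase at or above a cutoff of the median across tested compounds plus 3 SD, cut at about 8.5% in these data, passing the limit was not always enough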;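 further: compound pretreatment 18-22 h then 72 h combined with doxorubicin; 0% = doxorubicin alone and 100% = vehicle without doxorubicin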)
Settings: H69AR viability with doxorubicin, CellTiter-Glo luminescence; at 10 µM; hits give high values

Structure (SMILES) | viability increase
OC(COc1ccc(Cl)c2ccccc12)CN1CCN(c2ccccn2)CC1 (stereo not drawn) | -3.19% (inactive)
CC1(C)CC(=O)C=C(NCCCNC2CCCCC2)C1 | -2.17% (inactive)
Cc1cc(Nc2ccc(F)cc2)n2nc(C)nc2n1 | -0.76% (inactive)
Cc1cc(C(=O)N2CCN(C(c3ccccc3)c3ccccc3)CC2)on1 | 0.42% (inactive)
COc1cccc(C2NC(CCSC)(C(=O)O)C3C(=O)N(C(C)C)C(=O)C23)c1O (stereo not drawn) | 0.13% (inactive)
CC1CC(C)CN(S(=O)(=O)c2cccc3cccnc23)C1 (stereo not drawn) | -4.51% (inactive)
COc1ccc(NS(=O)(=O)c2ccc3c(c2)oc(=O)n3C)c(OC)c1 | 0.13% (inactive)
Cc1ccc(-c2nc(CS(=O)(=O)CC(=O)N3CC(C)CC(C)C3)c(C)o2)cc1 (stereo not drawn) | -2.57% (inactive)
COc1ccc(-n2c(Cn3c(=O)sc4ccccc43)nnc2SCC(=O)N2CCCC2)cc1 | 0.25% (inactive)
CC(C)c1ccccc1NC(=O)CCCC(=O)O | -0.29% (inactive)
CCc1ccc(C2CC(c3ccccc3)Nc3nc(N)nn32)cc1 (stereo not drawn) | 0.7% (inactive)
COc1cccc(-c2csc(NC(=O)C3CC3)n2)c1 | 4.92% (inactive)
CCC(C)N1C(=O)CCC1C(=O)NCc1ccc2c(c1)OCO2 (stereo not drawn) | -3.05% (inactive)
C=CCSC1=C(C#N)C(c2ccc(OCC)cc2)CC(=O)N1 (stereo not drawn) | -1.8% (inactive)
COC(=O)C1C(=O)C=C(N2CCOCC2)CC1(C)C (stereo not drawn) | -0.72% (inactive)
CCOCCCNC(=O)C(NC(=O)C1CCC(=O)N1)c1ccc(C)cc1 (stereo not drawn) | -0.58% (inactive)
CC(C)N(CCc1ccncc1)C(=O)Nc1ccc(Cl)c(Cl)c1 | -0.23% (inactive)
C=CCn1c(C)nc2c(c1=O)c1nc3ccccc3nc1n2-c1ccc(C)cc1 | -1.62% (inactive)
COC(=O)c1ccccc1NC(=O)Cn1cc2c(n1)CCC(C)C2 (stereo not drawn) | -0.23% (inactive)
Cc1cccc(-n2c(CNC(=O)c3ccccc3)nnc2SCC(=O)Nc2nccs2)c1 | -3.48% (inactive)
CCc1nnc(NC(=O)CSc2nnc(Cc3cccn3C)n2C)s1 | -1.23% (inactive)
CC(=O)c1ccc(N2CCN(C(=O)c3cc4c(=O)n(C)c5ccccc5c4n3C)CC2)cc1 | -3.01% (inactive)
O=C(c1cc(-c2cccc(O)c2)on1)N1CCc2ccccc2C1 | 1.48% (inactive)

Experiment: viability of HCT116 without oncogenic beta-catenin – human colon tumor cells, pilot screen (AID 823);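 further: 0% = wells killed by 20 µM Hyamine and 100% = untreated DMSO cell wells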
Settings: HCT116 beta-catenin knockout viability, CellTiter-Glo, 60 h; at 10 µM; hits give low values

Structure (SMILES) | viability
Nc1nc(Nc2ccccc2Br)nc(C(F)(F)F)n1 | 104% (inactive)
O=C(c1ccc(F)cc1)c1cn[nH]c1-c1ccccc1O | 99.5% (inactive)
CC(C)NC(=O)CCCc1ccccc1 | 92.1% (inactive)
COc1ccc(C2N(c3ccc(Cl)cc3)C(=O)C3CCCN32)cc1 (stereo not drawn) | 101% (inactive)
Cn1c(CCNC(=O)C(C)(C)C)nc2ccccc21 | 95.3% (inactive)
CCCCN1C(=O)C(O)(CC(=O)c2ccccc2OC)c2ccccc21 (stereo not drawn) | 79.6% (inactive)
CCC(=O)Nc1c2c(nn1-c1ccc(F)cc1)CS(=O)C2 (stereo not drawn) | 99.2% (inactive)
O=C(Cn1c(=O)oc2cc(S(=O)(=O)N3CCOCC3)ccc21)N1CCc2ccccc2C1 | 103% (inactive)
O=C(CCCN1C(=O)c2ccccc2C1=O)Nc1ccccc1C(=O)N1CCOCC1 | 102% (inactive)
CCCCn1c(CCC(=O)O)ccc1-c1cccs1 | 97.1% (inactive)
FC(F)(F)c1nnc2ccc(-n3ccnc3)nn12 | 103% (inactive)
CCOC(=O)C1Cc2ccccc2C(=O)O1 (stereo not drawn) | 96.4% (inactive)
Cc1ccc(N2CCN(C(=O)c3ccccc3F)CC2)c(C)c1 | 93.3% (inactive)
CN=C1SC(CC(=O)Nc2ccccc2F)C(=O)N1C (stereo not drawn) | 112% (inactive)
CC(=O)Nc1ccc(NC(=O)c2oc3cc(C)c(C)cc3c2C)cc1 | 104% (inactive)
CC(=O)Nc1ccc(S(=O)(=O)Nc2cccc(C(=O)NC(C)(C)C)c2)cc1 | 92.1% (inactive)
CCc1nnc(NC(=O)CCC(=O)O)s1 | 98.3% (inactive)
OC(COc1ccc(Cl)c2ccccc12)CN1CCN(c2ccccn2)CC1 (stereo not drawn) | 94.9% (inactive)
CC1(C)CC(=O)C=C(NCCCNC2CCCCC2)C1 | 96.5% (inactive)
Cc1cc(Nc2ccc(F)cc2)n2nc(C)nc2n1 | 100% (inactive)

Structure (SMILES) | viability
Cc1cc(C(=O)N2CCN(C(c3ccccc3)c3ccccc3)CC2)on1 | 89.7% (inactive)
COc1cccc(C2NC(CCSC)(C(=O)O)C3C(=O)N(C(C)C)C(=O)C23)c1O (stereo not drawn) | 95% (inactive)
CC1CC(C)CN(S(=O)(=O)c2cccc3cccnc23)C1 (stereo not drawn) | 87.9% (inactive)
COc1ccc(NS(=O)(=O)c2ccc3c(c2)oc(=O)n3C)c(OC)c1 | 104% (inactive)
Cc1ccc(-c2nc(CS(=O)(=O)CC(=O)N3CC(C)CC(C)C3)c(C)o2)cc1 (stereo not drawn) | 58% (inactive)
COc1ccc(-n2c(Cn3c(=O)sc4ccccc43)nnc2SCC(=O)N2CCCC2)cc1 | 104% (inactive)
CC(C)c1ccccc1NC(=O)CCCC(=O)O | 96.9% (inactive)
CCc1ccc(C2CC(c3ccccc3)Nc3nc(N)nn32)cc1 (stereo not drawn) | 97.3% (inactive)
COc1cccc(-c2csc(NC(=O)C3CC3)n2)c1 | 96.6% (inactive)
CCC(C)N1C(=O)CCC1C(=O)NCc1ccc2c(c1)OCO2 (stereo not drawn) | 102% (inactive)
C=CCSC1=C(C#N)C(c2ccc(OCC)cc2)CC(=O)N1 (stereo not drawn) | 94.5% (inactive)
COC(=O)C1C(=O)C=C(N2CCOCC2)CC1(C)C (stereo not drawn) | 96.4% (inactive)
CCOCCCNC(=O)C(NC(=O)C1CCC(=O)N1)c1ccc(C)cc1 (stereo not drawn) | 109% (inactive)
CC(C)N(CCc1ccncc1)C(=O)Nc1ccc(Cl)c(Cl)c1 | 81.1% (inactive)
C=CCn1c(C)nc2c(c1=O)c1nc3ccccc3nc1n2-c1ccc(C)cc1 | 92.3% (inactive)
COC(=O)c1ccccc1NC(=O)Cn1cc2c(n1)CCC(C)C2 (stereo not drawn) | 92.9% (inactive)
Cc1cccc(-n2c(CNC(=O)c3ccccc3)nnc2SCC(=O)Nc2nccs2)c1 | 112% (inactive)
CCc1nnc(NC(=O)CSc2nnc(Cc3cccn3C)n2C)s1 | 100% (inactive)
CC(=O)c1ccc(N2CCN(C(=O)c3cc4c(=O)n(C)c5ccccc5c4n3C)CC2)cc1 | 96.5% (inactive)
O=C(c1cc(-c2cccc(O)c2)on1)N1CCc2ccccc2C1 | 114% (inactive)
